Some of the results follow. Unmarked numbers belong to inactive results. Activity calls are given as the source filed them.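 The calls were made as follows: active = inhibition of the enzyme GSTO1 above about 75% (limit read from the data); inactive = inhibition below that limit.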
Biological target: Glutathione S-transferase omega-1 (Homo sapiens) (UniProt P78417)
Experiment: recombinant GSTO1 blockade by competitive ABPP – biochemical, gel ABPP, SE-Rh probe, percent inhibition, late-stage follow-up (AID 463110)
Details: recombinant GSTO1, gel ABPP SE-Rh probe fluorescence; at 1 µM; active compounds read high

Glutathione S-transferase omega-1 (Homo sapiens), sequence (P78417 whole entry, looked up): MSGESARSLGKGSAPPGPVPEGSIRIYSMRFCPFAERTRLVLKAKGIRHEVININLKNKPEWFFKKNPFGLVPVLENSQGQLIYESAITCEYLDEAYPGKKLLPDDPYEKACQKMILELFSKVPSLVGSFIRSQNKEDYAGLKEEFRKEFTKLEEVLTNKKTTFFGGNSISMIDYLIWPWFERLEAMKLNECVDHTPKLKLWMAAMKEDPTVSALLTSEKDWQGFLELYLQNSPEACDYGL

| Structure (SMILES) | inhibition |
| --- | --- |
| O=c1cc(CCl)nc2scc(-c3ccccc3)n12 | 82% (active) |
| Cc1ccc(N(Cc2cc(=O)[nH]c3ccccc23)C(=O)CCl)cc1 | 36% |
| CCC1(CC)Cc2ccccc2-c2nc(CCl)[nH]c(=O)c21 | 79% (active) |
| COc1ccc(C(C(=O)NC2CCCCC2)N(C(=O)CCl)c2ccccc2Cl)cc1 (stereo not given) | 23% |
| O=C(c1[nH]ncc1-c1ccc(Cl)cc1)C1CO1 (stereo not given) | 29% |
